The list is not random: actives were taken first. Their share in the collection is about 1.1%.
SRC3 inh – human NCOA3 inhibition; inhibition, % at 3.6 µM; 360,000 compounds, 0.17% hits; HEK293 GAL4-SRC3 luciferase reporter, luminescence; Q9Y6Q9;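 active = inhibition above a per-campaign cutoff, the mean of all compounds plus 3 SD, cut at about 60% in these data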;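 note: 0% = DMSO-treated cells and 100% = gossypol-treated cells at 36 µM; higher means less SRC3-driven luciferase light from the GAL4 reporter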
SRC1 inh – human NCOA1 inhibition; Q15788; HEK293 GAL4-SRC1 luciferase reporter, luminescence; inhibition, % at 3.6 µM; 360,000 compounds, 0.12% hits; AID 588354;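 active = inhibition above the campaign mean plus 3 SD, with each screening campaign given its own cutoff, cut at about 60% in these data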;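 note: 0% = DMSO treated cells and 100% = gossypol at 36 µM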
NR5A2 inv ag – inverse agonists of human LRH-1 (NR5A2); O00482; inhibition, % at 3.6 µM; 360,000 compounds, 0.13% hits; HEK293T StAR-luciferase reporter, LRH-1 transfected, 24 h;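 active = inhibition above the mean inhibition of all tested compounds plus 3 SD, cut at about 73% in these data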;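 note: 0% = DMSO wells and 100% = reporter-only cells lacking LRH-1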
GalR3 antagonist – human GalR3 antagonism; inhibition, % at 3 µM; HEK293 GalR3-CNG cAMP membrane potential fluorescence; galR3 body fused to GalR1 C-terminus; O60755; AID 651719; 360,000 compounds, 0.44% hits;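 active = inhibition above the screen-wide average plus 3 SD, cut at about 13% in these data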;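 note: forskolin and galanin both at EC90 stimulate the cells; cAMP rise reported by CNG channel membrane potential dye signal; 0% = forskolin plus galanin with DMSO and 100% = forskolin alone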
NR2F2 inh – NR2F2 (human) inhibition, primary screen; HEK293T NGFI-A luciferase reporter, luminescence; inhibition, % at 8.6 µM; 370,000 compounds, 0.7% hits; AID 686940;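 active = inhibition above a per-plate cutoff, mean inhibition of test wells between control levels plus 3 SD, cut at about 38% in these data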;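 note: cells cotransfected with COUP-TFII expression vector driving the NGFI-A reporter; 0% = median of COUP-TF2 test wells and 100% = reporter-only cells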
NCOA2 inhibitor – inhibits human steroid receptor coactivator 2 | inhibition, % at 9 µM | AID 651957 | HEK293 GAL4-SRC2 luciferase reporter, luminescence | 370,000 compounds, 0.17% hits;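 active = inhibition above the mean inhibition of all tested compounds plus 3 SD, set per campaign, cut at about 52% in these data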;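 note: 0% = DMSO treated cells and 100% = cells given Gossypol at 36 µM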
VP16 Luc counter – counter-screen for COUP-TFII antagonists: inhibitors of VP16 | inhibition, % at 8.5 µM | HEK293 Gal4-VP16 luciferase reporter, luminescence | 2,500 compounds, 25% hits | shares compounds with NR2F2 inh; in the data active = inhibition above about 13%
NR2F2 inh conf – COUP-TFII (NR2F2) inhibition, confirmation assay. shares compounds with NR2F2 inh. inhibition, % at 8.5 µM. 2,500 compounds, 45% hits. HEK293 NGFI-A luciferase reporter, luminescence;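 active = mean inhibition over three repeats above a set limit taken from the earlier primary screen, cut at about 38% in these data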;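 note: 100% = cells given the luciferase reporter alone without the COUP-TF2 vector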
* hit, by the source's call.

Screening Cc1cccc(C(=O)O/N=C(\N)c2ccccn2)c1 returned SRC3 inh -44, SRC1 inh -21, NR5A2 inv ag -7, GalR3 antagonist -8, NR2F2 inh 47*, NCOA2 inhibitor 48, VP16 Luc counter -173 and NR2F2 inh conf -111.
`O=C(c1cc(COc2ccc3ncccc3c2)on1)N1CCCC(O)C1` (stereo unspecified) gave SRC3 inh 16, SRC1 inh 8, NR5A2 inv ag 1, GalR3 antagonist -7, NR2F2 inh 28 and NCOA2 inhibitor 11.
CC(C)C[C@H]1COc2cc(Br)ccc2S(=O)(=O)N1Cc1cn(Cc2ccc(F)cc2)nn1 was read as NR2F2 inh 5 and NCOA2 inhibitor 16.
For O=C(COC(=O)CCc1c[nH]c2ccccc12)Nc1ccccc1 the results were SRC3 inh 7, SRC1 inh -6, NR5A2 inv ag -3, GalR3 antagonist -4, NR2F2 inh 63*, NCOA2 inhibitor -8, VP16 Luc counter 2 and NR2F2 inh conf 4.
For CCCCNC(=O)C[C@H]1C[C@@]2(C(=O)OC)C(=C[C@H](C3CCCC3)O[C@@H]2C)N(Cc2cccc3ccccc23)C1=O the results were NR2F2 inh 4 and NCOA2 inhibitor -1.
CCCCCCC(=O)N(O)C1CC(=O)N(c2ccc(Cl)cc2)C1=O (stereo unspecified) was read as SRC3 inh 10, SRC1 inh 12, NR5A2 inv ag 7, GalR3 antagonist -1, NR2F2 inh 52*, NCOA2 inhibitor 31, VP16 Luc counter -7 and NR2F2 inh conf 39*.
Screening COc1cccc(CNC(=O)[C@H]2CCCN2C(=O)[C@H]2CCCN2C(=O)c2ccccc2)c1 returned GalR3 antagonist -6, NR2F2 inh 14 and NCOA2 inhibitor 7.
`O=C(Nc1nc2cc3c(cc2s1)OCCO3)c1ccco1` gave SRC3 inh 11, SRC1 inh 0, NR5A2 inv ag 11, GalR3 antagonist -1, NR2F2 inh 69*, NCOA2 inhibitor 59*, VP16 Luc counter 1 and NR2F2 inh conf 19.
Screening CCN(CC)CC(C)(C)C(=O)/C=C/c1ccc(/C=C/C(=O)C(C)(C)CN(CC)CC)cc1 returned SRC3 inh 27, SRC1 inh 54, NR5A2 inv ag 91*, GalR3 antagonist 36*, NR2F2 inh 93*, NCOA2 inhibitor 74*, VP16 Luc counter 89* and NR2F2 inh conf 101*.
CCOC(=O)CC[C@H]1CC[C@]2(CCCN(C(=O)C3CCCC3)C2)O1 was read as NR2F2 inh -11 and NCOA2 inhibitor 17.
For CC(C)c1ccc(-c2nc3ccccc3s2)cc1 the results were SRC3 inh 87*, SRC1 inh 82*, NR5A2 inv ag 82*, GalR3 antagonist -3, NR2F2 inh 89*, NCOA2 inhibitor 80*, VP16 Luc counter 68* and NR2F2 inh conf 98*.
CN(C(=O)c1cccc(NC(=O)Cc2ccc(NC(=O)C3CCCN(C(=O)CCc4ccccc4)C3)cc2)c1)C1CCCC1 (stereo unspecified) was read as SRC3 inh 16, SRC1 inh 38, NR5A2 inv ag 29, GalR3 antagonist -6, NR2F2 inh 58*, NCOA2 inhibitor -4, VP16 Luc counter 0 and NR2F2 inh conf 51*.
COc1ccc(OC)c(/C=C/c2ccc3cccc(O)c3n2)c1 was read as SRC3 inh -3, SRC1 inh -5, NR5A2 inv ag 1, GalR3 antagonist -9, NR2F2 inh 2 and NCOA2 inhibitor -26.
COc1ccc(CNc2ncnc3sccc23)cc1OC was read as SRC3 inh 21, SRC1 inh -7, NR5A2 inv ag 40, GalR3 antagonist -10, NR2F2 inh 48*, NCOA2 inhibitor 6, VP16 Luc counter -1 and NR2F2 inh conf 23.
O=C(CN1C(=O)C2(OCCCO2)c2ccccc21)NCc1ccc2ccccc2c1 was read as NR2F2 inh -10 and NCOA2 inhibitor -4.
`CC1(C)C2CC=C(/C=N/NC(=S)Nc3cccnc3)C1C2` (stereo unspecified) gave SRC3 inh 18, SRC1 inh 2, NR5A2 inv ag 1, GalR3 antagonist -4, NR2F2 inh -2 and NCOA2 inhibitor -9.
Cc1ccc(NC(=O)c2ccc(OCc3c(C)noc3C)cc2)cc1C was read as SRC3 inh 1, SRC1 inh -12, NR5A2 inv ag -1, GalR3 antagonist -6, NR2F2 inh 38*, NCOA2 inhibitor 8, VP16 Luc counter -45 and NR2F2 inh conf -9.
Screening CC(C)(C)c1ccc(-c2noc(CCC(=O)NCc3ccco3)n2)cc1 returned SRC3 inh 15, SRC1 inh 3, NR5A2 inv ag 37, GalR3 antagonist -7, NR2F2 inh 38*, NCOA2 inhibitor 63*, VP16 Luc counter 25* and NR2F2 inh conf 57*.
CCOC(=O)[C@@H](CCc1ccccc1)N[C@@H](C)C(=O)N1CCC[C@H]1C(=O)O was read as NR2F2 inh 1 and NCOA2 inhibitor -15.
`Cc1cc(C(=O)CN2C(=O)c3ccccc3S2(=O)=O)c(C)n1CC1CCCO1` (stereo unspecified) gave SRC3 inh 88*, SRC1 inh 80*, NR5A2 inv ag 89*, GalR3 antagonist 5, NR2F2 inh 93*, NCOA2 inhibitor 88*, VP16 Luc counter 86* and NR2F2 inh conf 96*.
Screening O=C(Nc1ccc2c(c1)OCCO2)C1CC1c1ccccc1 (stereo unspecified) returned SRC3 inh -48, SRC1 inh -37, NR5A2 inv ag -76, GalR3 antagonist 1, NR2F2 inh -22 and NCOA2 inhibitor -2.
O[C@@H]1CN(Cc2ccc(-n3cccn3)cc2)CC[C@H]1N1CCN(c2ccccc2F)CC1 was read as SRC3 inh -9, SRC1 inh 7, NR5A2 inv ag 27, GalR3 antagonist -3, NR2F2 inh 49*, NCOA2 inhibitor 10, VP16 Luc counter 9 and NR2F2 inh conf 36.
CC1(Cc2ccc3ccccc3n2)C(=O)Nc2ccc(OC(F)(F)F)cc21 (stereo unspecified) was read as SRC3 inh -1, SRC1 inh -1, NR5A2 inv ag 16, GalR3 antagonist -5, NR2F2 inh 90*, NCOA2 inhibitor 14, VP16 Luc counter 0 and NR2F2 inh conf 10.
`O=C(Nc1ccc(NC(=O)c2cccs2)cc1)c1cccs1` gave SRC3 inh -83, SRC1 inh -46, NR5A2 inv ag -76, GalR3 antagonist 0, NR2F2 inh -39 and NCOA2 inhibitor -75.
For COc1ccc(CNC(=O)Nc2ccc3c(c2)c(=O)n(C)n3Cc2cccc(C(F)(F)F)c2)cc1 the results were SRC3 inh -19, SRC1 inh -1, NR5A2 inv ag 2, GalR3 antagonist -6, NR2F2 inh 21 and NCOA2 inhibitor -44.

Source: PubChem BioAssay
